Measurements published in PubChem BioAssay AID504690 (Sanford-Burnham Center for Chemical Genomics, 2011).
About 2,700 (0.77%) of roughly 350,000 compounds were called active.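 How the source made its calls: active means inhibition reaching at least a set limit at 20 µM in the primary screen (cut at about 59% in these data); inactive means the rest.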 Only a selection was taken, and actives are over-represented in it overall.

tested on: glucose-6-phosphate dehydrogenase-6-phosphogluconolactonase (Plasmodium falciparum 3D7); test: inhibition of malaria parasite G6PD (PfGluPho) – biochemical, fluorescence intensity, uHTS, primary screen (AID 504690); details: PfGluPho enzyme, NADPH resazurin-diaphorase fluorescence; at 20 µM; active compounds read high;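 further: 0% = DMSO wells with substrate and 100% = DMSO wells lacking glucose-6-phosphate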

inhibition, active:
COc1cccc(C(=O)Nc2nnc(S(=O)(=O)N3CCCCC3)s2)c1 112%, CCc1c(C)sc(NC(=O)c2cccs2)c1C(N)=O 71%, FC(F)(F)C1CCCN(c2nsc3ccccc23)C1 (stereo unspecified) 110%, CC1=C/C(=N\OS(=O)(=O)c2ccccc2)C=CC1=O 116%, C=CCc1ccccc1OCC(=O)N/N=C/c1ccccc1OCC 105%, O=C(COc1ccccc1)Nc1nonc1NC(=O)COc1ccccc1 71.2%, Cn1c(CCC(=O)OCC(=O)NCc2ccccc2Cl)nc(=O)c2ccccc21 60.9%, CSc1n[nH]c(=S)n1N 65.2%, CN(C)C(=O)N=NC(=O)N(C)C 62.4%, C=C1c2cccc(OC)c2O[C@H](C(=O)OCC)[C@@H]1CCCCCC 77.8%, OCCN1CCN(C(=S)c2ccc(-c3ccccc3)cc2)CC1 66.4%, COC(=O)CCCC1=CC2=CC(=O)C(C)(OC(=O)c3cccs3)C(=O)C2=CN1CC(C)C (stereo unspecified) 61.6%, O=c1oc2ccccc2cc1-c1cn(-c2ccccc2)c(=S)[nH]1 64%, COc1cccc(C(=O)Nc2nnc(S(=O)(=O)N(C)c3ccccc3)s2)c1 96.6%, COc1c(O)ccc2c1CN1CCc3cc4c(cc3C1C2)OCO4 (stereo unspecified) 75.1%, CC(C)(C)NC(=O)COc1ccc(CNc2ccc3[nH]c(=O)[nH]c3c2)cc1 94.7%, O=C(NC1=CC(=O)c2ccccc2C1=O)c1ccccc1 80.4%, CCN1CCCC1CNC(=O)c1ccc2c(c1)NC(=O)/C(=C\c1ccccc1F)S2 (stereo unspecified) 127%

inhibition, inactive:
O=C(NC1CCc2ccccc21)C12CN(Cc3ccccc3)CC1C(c1cccc([N+](=O)[O-])c1)=NO2 (stereo unspecified) 3.16%, CC1CCCC(N2CCN(C(=O)c3ccc(F)cc3)CC2)C1 (stereo unspecified) 12.6%, COc1cc(S(=O)(=O)N2CCOCC2)ccc1NC(=O)COc1ccc(N(C)S(=O)(=O)c2ccc(C)cc2)cc1 3.13%, CCN(CC)S(=O)(=O)c1cccc(-c2n[nH]c(=S)n2/N=C/c2ccc(C(=O)OC)cc2)c1 13.1%, COC(C[C@@H](O)C[C@@H](O)[C@H](C)OCc1ccccc1)OC 10.8%, O=C(NCc1cccc(CNC(=O)Nc2cccc(O)c2)c1)Nc1cccc(O)c1 11%, CCCCN1CC(C)(C)[C@H](CC(=O)Nc2ccc(Br)cc2)C1=O 21.2%, C=CCCC(=O)N1C[C@H]2CON(C)[C@H]2C[C@H]1c1cccc(Nc2ccccc2)c1 21.3%, O=C(OCc1cn([C@@H]2C[C@H](c3ccc(Cl)cc3)N(Cc3cccs3)C[C@H]2O)nn1)c1ccccc1 11.3%, Cc1cc(=O)n2[nH]c(-c3sccc3-n3c(C)ccc3C)cc2n1 10.7%, CCOC(=O)C1(CCOc2ccccc2)CCN(C(=O)c2cncs2)CC1 -8.03%, NC(=O)c1cc(-c2cccnc2)nc2ccc(Br)cc12 14.2%, CCCNc1c(N)c(=O)c1=O -14.2%, CC(=O)Nc1ccc(NC(=O)CCN2C(=O)C3CC=CCC3C2=O)cc1 (stereo unspecified) -13%, CC1(OC(=O)C2CCCC2)C(=O)C=C2C=C(c3ccc(C#N)cc3)OC=C2C1=O (stereo unspecified) 23%, COc1ccccc1OCCC(=O)OCC(=O)NCc1ccccc1 9.79%, O=C(NCCOc1ccccc1)c1ccccc1F -13.3%, CCn1nc(NC(=O)c2ccco2)c2cc3ccc(C)cc3nc21 6.85%, CSc1ccc(CCNC(=O)C2CCN(c3nnc(-n4cccc4)s3)CC2)cc1 -2.74%, O=C1CCC(C(=O)OCC(=O)Nc2ccc(OC(F)F)cc2)=NN1 3.76%, CC(=O)Nc1nc2c(s1)C(=O)NCC(C)(C)C2 -8.85%, CCOC(=O)C(NC(C)=O)C(=O)Nc1ccc(OC)cc1 (stereo unspecified) -2.17%, CN(C(=O)c1cccc(NC(=O)Cc2cccc(NC(=O)C3CCCN(C(=O)C4CC4)C3)c2)c1)C1CCC1 (stereo unspecified) 13.5%, COc1ccc(CCC(=O)N2CCN(S(=O)(=O)c3ccc(OC)cc3)CC2)cc1 -10.5%, CN1CCc2nc(SC(C(=O)O)c3ccccc3)c(C#N)c(-c3cccs3)c2C1 (stereo unspecified) 33.9%, COc1ccc(S(=O)(=O)N2CCOCC2)cc1NC(=O)Cc1coc2cc(C)ccc12 -4.24%, CCOC(=O)C(NC(=O)CC(C)C)(Nc1sc2c(c1C(N)=O)CCCC2)C(F)(F)F (stereo unspecified) -8.45%, CCOc1ccc(NC(=O)c2cc(C)nc3ccccc23)cc1 6.27%, COc1ccc(CCN=C2SCC(=O)N2Cc2ccccc2)cc1OC -8.19%, C/C=C/C=C/C(=O)OCC(=O)Nc1ccc(Cl)cc1 8.86%, CC(=O)c1ccc(NC(=O)C2CCCN2S(=O)(=O)c2cccs2)cc1 (stereo unspecified) 14.3%, O=C1CSC(=S)N1c1ccc(O)cc1 -5.81%, COc1ccc(NC(=O)CCC(=O)Nc2nnc(C3CCCCC3)s2)cc1 -7.47%, O=C(CN(CC1CCCO1)C(=O)CNS(=O)(=O)c1ccc(F)cc1)NCc1ccco1 (stereo unspecified) 9.81%, O=C(CN1CCN(c2cccc(Cl)c2)CC1)Nc1ccc(S(=O)(=O)N2CCOCC2)cc1 7.9%, COc1ccc(S(=O)(=O)NCc2cccnc2)cc1NC(=O)c1ccc(C)cc1 -3.1%, O=C(NCc1ccccc1)C1CCCN(S(=O)(=O)c2cccs2)C1 (stereo unspecified) 3.61%, C#CCOCCOCCOCCNc1nc(N2CCN(C(=O)Cn3cc(CCO)nn3)CC2)nc(N2CCN(C(=O)[C@H](CCCCN)n3cc(CCCC)nn3)CC2)n1 6.73%, Cc1ccc(-n2nc(C)c(/C=N/NC(=O)c3cccs3)c2Cl)cc1 18.2%, CCCCN1Cc2c(nc3cc(-c4ccccc4)[nH]n3c2=O)C1=O -27.7%, Cc1cccc(C)c1NC(=O)c1ccc(CN2CCc3ccccc3C2)cc1 4.01%, CCOC(=O)c1c(C)nn(-c2ncccc2NC(=O)CCC(=O)O)c1C -27.7%, O=C1Nc2cc(C(=O)N3CCC(N4CCCCC4)CC3)ccc2S/C1=C\c1ccccc1 -9.66%, Cc1ccc(S(=O)(=O)N2C[C@H]3C(=O)C[C@@H](c4cccc5ccccc45)N(S(=O)(=O)c4ccc(C)cc4)[C@H]3C[C@H]2c2ccc(Cl)cc2)cc1 7.92%, COc1ccccc1C(=O)N/C(=C/c1ccco1)C(=O)Nc1ccc(C(=O)O)cc1 7.16%, COc1cc2c(C(=O)N(C)c3cc(Cl)ccc3OC)cn(C)c(=O)c2cc1OC -11.9%, CN(CC(=O)Nc1cccc2c1CCCC2)S(=O)(=O)c1ccc(Cl)cc1 6.22%, CC(C)(C)c1cc(=O)n2c(nc3ccccc32)[nH]1 12.8%, O=C(c1ccc(S(=O)(=O)N2CCCC2)cc1)N1CCN(c2ccccc2F)CC1 7.54%, NC(=O)C1=C[C@@H](c2ccc3c(c2)OCO3)C[C@@H](OCCCCO)O1 17.6%, CN(CCc1cnn(C)c1)Cc1cn(C)nc1-c1ccccc1F -8.15%, CCn1c(SCC(=O)Nc2sc(C)c(C)c2C#N)nnc1C1CC1 13.8%, O=C(N/N=C/c1ccccn1)C12CC3CC(CC(C3)C1)C2 -7.42%, O=c1c2ccccc2nnn1CSc1nc2sc3c(c2c(=O)n1CC1CCCO1)CCC3 (stereo unspecified) 13.2%, O=C(Nc1ccc(-c2cscn2)cc1)C1CCCN(Cc2ccc(CO)o2)C1 (stereo unspecified) -2.34%, COC(=O)C1(CCSC)NC(c2ccc(OC)cc2OC)C2C(=O)N(c3cccc(C(C)=O)c3)C(=O)C21 (stereo unspecified) -2.47%, CCOc1[nH]n(-c2ccc(Cl)cc2)c(=O)c1C=Nc1ccc(O)cc1 -1.23%, CCOC(=O)c1cc2c(=O)n3ccccc3nc2n(CC(C)C)c1=NC(=O)c1c(-c2c(F)cccc2Cl)noc1C 10.9%, Cc1ccc(Cc2c(-c3ccccc3)nc3ccc(Cl)cn23)cc1 37.4%, CCN1CCN(CCNC(=O)c2ccc3c(c2)NC(=O)/C(=C\c2cccc(Cl)c2)S3)CC1 2.78%, CCOc1ccccc1Nc1ccc(C(=O)O)cc1[N+](=O)[O-] -28.7%, C[C@@H]1CN([C@@H](C)CO)S(=O)(=O)c2ccc(-c3ccc(C(=O)N(C)C)cc3)cc2O[C@@H]1CN(C)Cc1ccccc1C(=O)O 1.43%, Cn1c(SCC(=O)Nc2ccc(Br)cc2F)nnc1-c1ccco1 -4.98%, O=S(=O)(NC1CC1)c1ccc(F)c(F)c1 1.75%, O=[N+]([O-])c1ccc(COc2ccccc2CN2CCOCC2)cc1 36.1%, Cc1ccc2oc(=O)ccc2c1 -9.67%, S=C(c1ccc(-c2ccccc2)o1)N1CCCCC1 52.2%, Cc1ccc(SC(C)C(=O)NCc2ccc(F)cc2)cc1 (stereo unspecified) 0.13%, CCOC(=O)N1CCN(C(=O)c2ccc3c(=O)n(CCc4ccc(OC)c(OC)c4)c(=O)[nH]c3c2)CC1 0.32%, COc1ccc(C(=O)N2CCN(c3ncccn3)CC2)cc1S(=O)(=O)N1CCOCC1 4.39%, O=C(Nc1ccc(S(=O)(=O)Nc2nccs2)cc1)c1cccc(S(=O)(=O)N2CCOCC2)c1 -1.66%, O=C(NCc1cccnc1)c1ccc(CS(=O)(=O)c2ccc(Br)cc2)o1 -4.96%, COC(=O)/C=C\C(=O)Nc1cccc([N+](=O)[O-])c1 45.2%
